Compounds without any hit were thinned out: in the full panel of roughly 83,000, 20% have a hit.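 The test compound was applied at a single concentration to cells in 96-well plates for 48 hours, and percent growth was recorded.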 Active and inactive are the calls of the source. The calls were made as follows: active = growth percent below 10; inactive = the rest.
Key:
Assay in all cases: NCI-60 one-dose screen, 48 h (100 = growth as untreated, 0 = no growth, -100 = all killed)
Conditions in all cases: 10 µM unless noted
[1] = tested on: NCI-H23 lung
[2] = tested on: NCI-H226 lung
[3] = tested on: NCI-H322M lung
[4] = tested on: HOP-62 NSCLC
[5] = tested on: NCI-H460 lung
[6] = tested on: HOP-92 NSCLC
[7] = tested on: NCI-H522 lung
[8] = tested on: A549/ATCC NSCLC
[9] = tested on: 786-0 renal
[10] = tested on: COLO 205 colon
[11] = tested on: DU-145 prostate
[12] = tested on: K-562 leukemia
[13] = tested on: MALME-3M melanoma
[14] = tested on: MDA-MB-231 breast
[15] = tested on: RXF 393 renal
[16] = tested on: SF-268 CNS
[17] = tested on: SF-295 CNS
[18] = tested on: SF-539 CNS
[19] = tested on: UACC-257 melanoma
[20] = tested on: M14 melanoma

Measured: growth

COc1cc(/C=C2/Oc3cc4occc4c(OC)c3C2=O)ccc1OCC(=O)Nc1ccncc1
inactive: [1] 94.1% | [2] 95% | [3] 97.3% | [4] 85.7% | [5] 104% | [6] 97.4% | [7] 85.4% | [8] 101% | [9] 101% | [10] 107% | [11] 112% | [12] 107% | [13] 110% | [14] 89.9% | [15] 118% | [16] 105% | [17] 107% | [18] 97% | [19] 104% | [20] 98.8%

O=C(C[n+]1ccccc1Cl)c1ccc2c(c1)CCCC2
inactive: [1] 92% | [2] 112% | [3] 106% | [4] 90.6% | [5] 107% | [6] 95.1% | [7] 87.4% | [8] 85.6% | [9] 75.5% | [10] 56.3% | [11] 97.1% | [12] 82.9% | [13] 81.8% | [14] 99.7% | [15] 95.8% | [16] 99.5% | [17] 99.4% | [18] 97.6% | [19] 101% | [20] 86.2%

CC(/C=C/C=C(\C)[C@H](O)[C@H](C)C(=O)O[C@H]1C[C@H](C)C=C2C=C[C@@]3(C)O[C@@H](O)CC(=O)[C@]3(C)[C@H]21)=C\C=C\C(=O)O
inactive: [14] 19.8%
active: [1] -6.25% | [2] -3.28% | [3] 4.63% | [4] -3.68% | [5] 2.9% | [6] -14.2% | [7] -11.8% | [8] 3.63% | [9] 1.96% | [10] -55.9% | [11] 4.82% | [12] 5.89% | [13] -57% | [15] -49.5% | [16] 7.59% | [17] 2.34% | [18] -15.9% | [19] 2.06% | [20] -51.3%

Nc1nccc2c1ccn2-c1cccc(NC(=O)c2ccc(N3CCOCC3)c(C(F)(F)F)c2)c1
inactive: [1] 16.4% | [2] 35.8% | [3] 35.3% | [4] 24.1% | [8] 10.8% | [13] 39.8% | [16] 21.8% | [19] 59.2% | [20] 16%
active: [5] 1.28% | [6] -6.29% | [7] -43% | [9] -38.9% | [10] -38.6% | [11] -0.195% | [12] 9.79% | [14] 6.1% | [15] -75.9% | [17] -30.9% | [18] 3.23%

COc1ccc(-n2c(-c3ccc(NC(=O)CCCl)cc3)nnc2-c2cc(OC)c(OC)c(OC)c2)cc1
active: [5] 7.54% | [10] 8.54% | [15] 8.38%
inactive: [1] 54.8% | [2] 68.8% | [3] 59.4% | [4] 54.8% | [6] 46.1% | [7] 43.8% | [8] 30.2% | [9] 75.4% | [11] 22.7% | [12] 49.8% | [13] 71.4% | [14] 53.2% | [16] 78.6% | [17] 53.1% | [18] 41.5% | [19] 52.1% | [20] 59.5%

CCOC(=O)c1[nH]c(-c2ccc(Cl)cc2)cc1-c1cccnc1
inactive: [1] 35.1% | [2] 68.4% | [3] 59.4% | [4] 10.5% | [6] 17% | [8] 30.7% | [9] 24.5% | [11] 19% | [13] 72.7% | [14] 40.3% | [16] 46.6% | [17] 10.9% | [19] 86.3% | [20] 14.3%
active: [5] 7.36% | [7] -1.79% | [10] -15.5% | [12] 6.33% | [15] -2.78% | [18] -24.8%

COc1ccc(-c2ccc(NC(=O)Nc3ccc(Cl)c(C(F)(F)F)c3)c(C)n2)cc1
inactive: [1] 30.9% | [2] 65.2% | [3] 71.4% | [4] 62.1% | [5] 30.9% | [6] 27% | [7] 24.8% | [8] 38.7% | [9] 56.1% | [10] 80.1% | [11] 54.5% | [12] 16.7% | [13] 82.6% | [14] 85% | [15] 81.4% | [16] 73.7% | [17] 47% | [18] 81.3% | [19] 57.1% | [20] 31.9%

From PubChem BioAssay (NCI)
